Laboratory results from PubChem BioAssay.
Calls of active or inactive are those of the source. Unless noted, how the calls were made is not given here.

Tests used:
[1] = test system: XIP peptide (Xip251-270) binding; test: XIP fragment 251-270 binding compounds – biochemical, small-molecule microarray, fluorescence 635/667 nm, 0.1 µg/mL protein, primary screen (AID 1182); details: fluorescent protein binding, 635 nm, higher = more signal, called active from +8 up or from −8 down
[2] = test system: XIP peptide (Xip251-270); test: compounds binding XIP fragment 251-270 – biochemical, small-molecule microarray, fluorescence 635/667 nm, 0.5 µg/mL protein, primary screen (AID 1183); details: fluorescence 635 nm, higher = more signal
[3] = blood-stage malaria parasite viability loss – strain 3D7, DAPI fluorescence, 100 nL, primary screen (AID 1184);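 further: parasites grown inside human red blood cells in medium with human serum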; details: P. falciparum 3D7 growth, 3 d, higher = more signal
[4] = target: Homeobox protein Hox-A13 (Mus musculus) (UniProt Q62424); test: disruptors of Hoxa13 oligonucleotide interaction – biochemical, fluorescence polarization, labeled oligonucleotide, primary screen (AID 1185); details: Hoxa13:DNA binding, 15 min, higher = more signal, called active from +8 up or from −8 down
Homeobox protein Hox-A13 (Mus musculus), sequence (Q62424 whole entry, looked up): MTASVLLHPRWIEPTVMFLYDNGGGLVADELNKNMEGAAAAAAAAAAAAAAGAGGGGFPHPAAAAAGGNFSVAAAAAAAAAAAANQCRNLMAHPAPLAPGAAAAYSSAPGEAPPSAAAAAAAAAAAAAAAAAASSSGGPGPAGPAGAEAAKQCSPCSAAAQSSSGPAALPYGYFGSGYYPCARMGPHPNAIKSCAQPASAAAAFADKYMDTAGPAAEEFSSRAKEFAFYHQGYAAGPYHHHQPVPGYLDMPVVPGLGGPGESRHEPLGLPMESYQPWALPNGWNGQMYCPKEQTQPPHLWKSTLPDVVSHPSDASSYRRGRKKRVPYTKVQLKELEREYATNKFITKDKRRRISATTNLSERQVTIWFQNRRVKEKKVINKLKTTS

[5] = blockers of DNA damage checkpoint Chk1 activation – imaging, HeLa, hydroxyurea, phospho-Chk1 antibody, percent positive cells, primary screen (AID 1186); details: hydroxyurea-induced phospho-Chk1 immunofluorescence imaging, higher = more signal
[6] = blockers of DNA damage checkpoint Chk1 activation – imaging, HeLa, hydroxyurea, phospho-Chk1 nuclear intensity, primary screen (AID 1187); details: hydroxyurea-induced phospho-Chk1 immunofluorescence imaging, higher = more signal

Compound	composite z-score [1]	composite z-score [2]	z-score [3]	z-score [4]	z-score [5]	z-score [6]
[N-]=[N+]=NCc1ccccc1C[C@]1(C(=O)N2CCOCC2)N=C(c2ccc(OCCCO)cc2)O[C@H]1c1ccccc1N=[N+]=[N-]	0.141 (inactive)	0.229	-2.6	-2.96 (inactive)	-0.551 (inactive)	-0.635 (inactive)
COC(=O)C=C(CC(O)c1cccc(Cl)c1)OC (stereo unspecified)	0.633 (inactive)	0.744	-0.0951	-1.42 (inactive)	-1.22 (inactive)	-1.18 (inactive)
COCCOC(=O)N1C(=O)[C@@]2(c3cc(C#CCCO)ccc31)[C@H](C(=O)N1CCN(c3ncccn3)CC1)[C@H]1C(=O)O[C@H](c3ccccc3)[C@H](c3ccccc3)N1[C@@H]2c1ccccc1OCCO	0.954 (inactive)	0.655	-2.28	-1.58 (inactive)	-0.0632 (inactive)	0.111 (inactive)
Cc1ccc(S[C@]2(C(=O)NCC(C)C)CC(=O)N(Cc3cc(C(F)(F)F)cc(C(F)(F)F)c3)[C@@H]2c2ccc(CO)cc2I)cc1	0.861 (inactive)	0.569	-0.433	-2.28 (inactive)	0.208 (inactive)	0.473 (inactive)
COCCOC(=O)N1C(=O)[C@@]2(c3cc(C#CC4=CCCCC4)ccc31)[C@H](C(=O)N1CCc3cc(OC)c(OC)cc3C1)[C@H]1C(=O)O[C@H](c3ccccc3)[C@H](c3ccccc3)N1[C@@H]2c1ccc(OCCO)cc1	0.173 (inactive)	0.383	-2.09	3.59 (inactive)	0.206 (inactive)	0.631 (inactive)
O=C(c1ccccc1)N1Cc2ccccc2[C@@H]2OC(c3ccc(OCCCO)cc3)=N[C@]2(Cc2ccccc2)C1=O	1.67 (inactive)	0.576	-2.2	1.01 (inactive)	0.103 (inactive)	-0.3 (inactive)
O=C1O[C@H](c2ccccc2)[C@H](c2ccccc2)N2[C@H]1[C@@H](C(=O)Nc1nc3ccccc3s1)[C@]1(C(=O)Nc3ccc(C#CC4(O)CCCCCC4)cc31)[C@H]2c1ccc(OCCO)cc1	2.25 (inactive)	0.663	-1.8	-0.979 (inactive)	0.341 (inactive)	0.346 (inactive)
O=C1NC(=O)C2C1C=CC(C(O)C(c1ccccc1)c1ccccc1)N2Nc1ccc(Cl)cc1Cl (stereo unspecified)	0.69 (inactive)	-0.0049	-0.289	-4.15 (inactive)	0.735 (inactive)	0.889 (inactive)
CC(C)(C)OC(=O)CC[C@@]12N=C(c3ccc(OCCCO)cc3)O[C@@H]1c1ccccc1N(CCS(=O)(=O)c1ccccc1)C2=O	-0.204 (inactive)	0.569	-1.7	-3.42 (inactive)	-0.739 (inactive)	-0.767 (inactive)
COCCOC(=O)N1C(=O)[C@@]2(c3cc(C#CC4=CCCCC4)ccc31)[C@H](C(=O)Nc1nc3ccccc3s1)[C@H]1C(=O)O[C@H](c3ccccc3)[C@H](c3ccccc3)N1[C@@H]2c1ccc(OCCO)cc1	-0.555 (inactive)	0.467	-1.52	3.78 (inactive)	-0.0093 (inactive)	0.303 (inactive)
C=CCC(OC(C)=O)[C@@H]1[C@@H](N(Cc2ccc(-c3cccc(C(F)(F)F)c3)o2)C(=O)Cc2ccc(F)cc2)c2cc(OCCCO)ccc2N1C(=O)Cc1ccc(OC)cc1 (stereo partly specified)	0.664 (inactive)	-0.0147	-1.61	-1.69 (inactive)	0.0521 (inactive)	0.633 (inactive)
Cc1ccc(S[C@]2(C(=O)NC(C)C)CC(=O)N(Cc3ccccc3Cl)[C@@H]2c2ccc(CO)cc2I)cc1	0.226 (inactive)	0.293	0.906	-3.31 (inactive)	0.244 (inactive)	0.723 (inactive)
C=C(COC)/C(=C/C[C@@H](OC(C)=O)c1ccc(CO)o1)c1cnc2ccccc2c1	1.12 (inactive)	0.797	-1.35	-4.13 (inactive)	-0.154 (inactive)	-0.323 (inactive)
COc1cc2c(cc1OC)CN(C(=O)[C@H]1[C@@H]3C(=O)O[C@@H](c4ccccc4)[C@@H](c4ccccc4)N3[C@@H](c3ccc(O)cc3)[C@]13C(=O)Nc1ccc(C#CCNC(N)=O)cc13)CC2	-0.564 (inactive)	0.497	-0.599	-1.24 (inactive)	-0.192 (inactive)	-0.245 (inactive)
COc1ccc(COC2OC[C@]3(C)[C@H]4C5=C(CN3C(=O)OC(C)(C)C)[C@H](C)C(CO)C(CO)C5CC[C@@H]24)cc1 (stereo partly specified)	-0.188 (inactive)	0.505	-1.04	-4.75 (inactive)	0.721 (inactive)	0.353 (inactive)
COc1cc(CO)cc(I)c1O[C@H]1C=C(C(=O)NCCO)C[C@@H](N(CCN2CCOCC2)C(=O)C2CCOC2)[C@@H]1O (stereo partly specified)	0.384 (inactive)	0.551	0.199	-7.57 (inactive)	-0.182 (inactive)	0.246 (inactive)
C=C(CCCC)/C(=C/C[C@@H](OC(C)=O)c1ccccc1OCCO)c1cnc2ccccc2c1	-0.475 (inactive)	0.234	-3.01	-5.06 (inactive)	1.11 (inactive)	0.212 (inactive)
C=C(CCCC)C(=O)CC[C@H](OC(=O)c1cccnc1)c1ccccc1OCCO	0.0328 (inactive)	0.222	-3.02	-5.25 (inactive)	-1.12 (inactive)	-0.27 (inactive)
[N-]=[N+]=NCc1ccccc1[C@@H]1OC(c2ccc(OCCCO)cc2)=N[C@]1(CCS(=O)(=O)c1ccccc1)C(=O)NCc1ccccc1	0.212 (inactive)	0.838	-2.5	-0.438 (inactive)	0.21 (inactive)	-0.126 (inactive)
C=CC[C@@]1(C(=O)NCc2ccccc2)N=C(c2ccc(OCCCO)cc2)O[C@@H]1c1ccccc1N=[N+]=[N-]	0.0885 (inactive)	0.764	-1.92	-1.72 (inactive)	-0.334 (inactive)	-0.183 (inactive)
CCOC(=O)[C@H]1C/C=C/C[C@H](C(=O)OCC)C(=O)O[C@H]2[C@@H](OC)O[C@H](CO)[C@@H](OC(=O)Nc3cccc(F)c3)[C@@H]2OC1=O	1.17 (inactive)	0.526	-1.73	-2.16 (inactive)	-0.197 (inactive)	-0.145 (inactive)
CN1C(=O)C2C=CC(C(O)c3ccc(-c4ccccc4)s3)N(N(c3ccccc3)c3ccccc3)C2C1=O (stereo unspecified)	0.254 (inactive)	0.322	0.33	0.329 (inactive)	0.288 (inactive)	-0.108 (inactive)
O=C1O[C@H](c2ccccc2)[C@H](c2ccccc2)N2[C@H]1[C@@H](C(=O)Nc1nc3ccccc3s1)[C@]1(C(=O)Nc3ccc(C#CCCO)cc31)[C@H]2c1ccc(OCCO)cc1	0.497 (inactive)	0.769	-1.19	1.37 (inactive)	-0.239 (inactive)	-0.262 (inactive)
CN1C(=O)C2C=CC(C(O)Cc3ccccc3)N(Nc3ccccc3)C2C1=O (stereo unspecified)	-0.0041 (inactive)	0.508	0.538	-4.51 (inactive)	-0.444 (inactive)	-0.889 (inactive)
CCOC(=O)C[C@H]1[C@H](OC(=O)c2cc3ccccc3oc2=O)[C@@H](NC(=O)C2CCCCC2)c2cc(OCCCO)ccc2N1C(=O)c1ccccc1	-0.194 (inactive)	0.327	-1.73	-3.06 (inactive)	0.895 (inactive)	1.11 (inactive)
CCOC(=O)C[C@H]1[C@H](OC(=O)c2cc3ccccc3oc2=O)[C@@H](NC(=O)Cc2ccc(OC)cc2)c2cc(OCCCO)ccc2N1C(=O)c1ccccc1	0.48 (inactive)	0.853	-1.9	-2.46 (inactive)	0.907 (inactive)	0.546 (inactive)
